Source: PubChem BioAssay (National Center for Advancing Translational Sciences (NCATS))
In the library only some 3.8% were active in any assay of this set; here they are far more common.
HT1080NT lethal: kills 2HG-producing HT-1080-NT fibrosarcoma cells | HT-1080-NT fibrosarcoma viability, CellTiter-Glo ATP luminescence, 48 h | 1.6% of 360,000 active | Potency, µM (titrated, usually from 46.1 µM), without a hit: top-dose activity, negative = less viability, hits mostly cytotoxic;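 also: NT is the 2HG producing partner of a matched IDH1 knockdown line; 0% = DMSO-treated cells and -100% = media-only wells without cells; nearly all actives have a fitted effect of over 55% in size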
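Compounds were tested in concentration-response format on HT-1080-NT cells for 48 hours at 37 degrees C. Cell viability came from CellTiter-Glo luminescence; curves were classified by r2, response magnitude and activity.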
HT1080 IDH1KD tx: kills HT-1080 cells with IDH1 knockdown; Potency, µM (highest dose often 46.1 µM), for inactives: at the top dose activity, negative = toxicity, most hits filed as cytotoxic; AID 686971; HT-1080 IDH1 knockdown viability, ATP luminescence, 48 h; 2% of 360,000 active;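 also: 0% = DMSO wells and -100% = cell-free medium wells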
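After a 2 h attachment period, IDH1KD HT-1080 cells took pin-transferred compound for 48 h at 37 °C; ATP-based luminescence after 10 min room-temperature reagent incubation reported viability.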
ATXN2 expr inh: inhibitors of ATXN2 expression | HEK-293 ATXN2-luciferase reporter, luminescence, 24 h | Potency, µM (highest dose often 57 µM), without a hit: at the highest dose activity change, negative = inhibition, most hits filed as inhibitors | 0.72% of 360,000 active; also: % is scaled to controls: 0 for no effect and ±100 for the full control effect; nearly all actives have a fitted effect of over 55% in size
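qHTS (up to 57 uM final) was run with 24 h compound exposure of reporter cells at 37 °C. Each well was multiplexed: SteadyGlo luminescence measured ATXN2-luciferase expression after a fluorogenic Gly-Phe-AFC viability readout (25 uM final).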
HepG2 tox: kills HepG2 cells in TGF-b inhibitor counter-screen | Potency, µM (top dose mostly 46.1 µM), without a hit: at the highest dose activity change, negative = cytotoxicity, usual class: cytotoxic | HepG2 CAGA-GFP viability, ATP luminescence, 18 h | 0.76% of 410,000 active | AID 588856
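CellTiter-Glo luminescence gave cytotoxicity after 18 hours at 37 degrees C. The cells were HepG2 CAGA-GFP in 1% FBS DMEM, stimulated with 500 pg/mL TGF-beta after compound addition. %Activity was normalised to no-cell wells (complete cell-killing) and DMSO (no toxicity), and curves were fitted and classified.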
ATXN viability: viability counter-screen for ATXN expression inhibitors; S2 cells (HEK-293 line with an ATXN2-luciferase reporter) viability, CellTiter-Fluor protease fluorescence, 24 h; Potency, µM (top dose mostly 56.7 µM), usual class: cytotoxic; 0.49% of 400,000 active; AID 651635; also: nearly all actives have a fitted effect of over 40% in size
TGFb inhibitor: inhibitors of TGF-b signaling. HepG2 CAGA-GFP TGF-b/SMAD3 reporter, GFP fluorescence, 18 h; TGF-beta stimulated, 500 pg/mL final. Potency, µM (top dose mostly 46.1 µM), for inactives: at the highest dose activity, negative = inhibition, most hits filed as inhibitors. 1.2% of 410,000 active. AID 588855; also: % is scaled to controls: 0 for no effect and ±100 for the full control effect; nearly all actives have a fitted effect of over 65% in size
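HEPG2 CAGA-GFP cells (1000/well, DMEM with 1% FBS) were pre-incubated 2 h at 37 degrees C, given compound by pin tool, then stimulated with TGF-beta at 500 pg/mL final for 18 h before per-cell GFP fluorescence imaging.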
The depositor's hits bear a star; i = inactive; ? = inconclusive; . = no result given. Calls follow the shape of the dose curve; as a rule, active = well fitted curve in the direction sought with a large enough effect; inconclusive = small, poorly fitted or top-dose-only effect, or another doubt; inactive = no such curve, though single readings can be large; an effect the other way counts as inactive or inconclusive. Potency is read from the fitted curve at half-maximal effect.

SMILES	HT1080NT lethal	HT1080 IDH1KD tx	ATXN2 expr inh	HepG2 tox	ATXN viability	TGFb inhibitor
CCc1ccc(-n2c(=O)c3cccnc3n2CC(=O)Nc2ccccc2C(F)(F)F)cc1	.	.	.	11µM*	.	?
Cc1ccc(O)c(-c2cc(-c3ccccc3C)[nH]n2)c1	-3%	-11%	2%	11µM*	?	?
CCc1ccc(N=C2NC(=O)/C(=C/c3cc(OC)c(O)c(OC)c3)S2)cc1	-3%	-11%	.	-78%	?	?
CC(=O)N1c2ccc(S(=O)(=O)NCC3CCC(C(=O)Nc4cc(C)ccc4C)CC3)cc2CC1C (stereo not given)	.	.	.	-35%	.	-30%
CCN(CC)S(=O)(=O)c1ccc(N/N=C/c2ccc(O)cc2O)nc1	?	?	2.8µM*	-18%	?	-5%
COc1cccc(NS(=O)(=O)c2cc(-c3cnc(C4CC4)o3)ccc2C)c1	.	.	?	-27%	?	2µM*
O=C(Nc1ccc(F)cc1F)N1CCCN(c2ccc(C(F)(F)F)cn2)CC1	?	13µM*	-31%	-29%	i	-10%
O=c1[nH]c(SCc2ccccc2Cl)nc2c1CCC2	-1%	2%	14%	6%	i	18%
Cc1ccc(C)c(S(=O)(=O)NCC(c2ccco2)S(=O)(=O)c2ccc(F)cc2)c1 (stereo not given)	.	.	.	-37%	.	11µM*
O=C(NCc1ccccc1)C(C1CC1)n1c(=O)c(-c2cc3ccccc3[nH]2)nc2ccccc21 (stereo not given)	23µM*	?	.	.	.	.
Cc1ccc(-c2cn3c(n2)sc2cc(C(=O)N4CCCCC4)ccc23)cc1	.	.	.	-33%	.	-21%
O=C(Nc1nc(-c2ccccc2)cs1)c1ccc(N2CCOCC2)c([N+](=O)[O-])c1	?	?	13µM*	-24%	?	-16%
COc1ccccc1-c1cc(C(=O)NN)[nH]n1	21µM*	13µM*	9%	7%	i	25%
CN=C(NC)NCc1ccccc1	.	.	.	.	i	.
CC1CCCCC1NC(=S)Nc1ccc(SC(F)F)cc1 (stereo not given)	?	?	?	-38%	?	?
Cc1cccc(C)c1NC(=O)c1sc(-n2nc(C)c(Cc3ccccc3)c2C)nc1C	.	.	.	0%	.	-8%
COC1CCC(C(=O)c2ccc3nc4c(cc3c2)CCCO4)CC1 (stereo not given)	.	.	31µM*	.	.	.
COc1cc(/C=N/NC(=O)c2ccncc2)cc(OC)c1OC	17%	7%	-6%	-12%	i	21%
Cc1ccc2c(c1)CCCN2C(=O)c1cnn2c1NC(=C1CC1)C=C2C(F)F	.	.	.	-9%	.	-13%
O=C(NCc1ccccc1)[C@H](Cc1ccccc1)NC(=O)[C@@H]1O[C@@H]1C(=O)NCCc1ccc(O)cc1	.	.	2%	.	.	.
COc1cccc(CNC(=O)COC(=O)c2ccc(S(C)(=O)=O)c([N+](=O)[O-])c2)c1	.	.	.	-22%	.	?
CN(CCO)C(=O)c1cn(C2CCN(Cc3ccc4ccccc4c3)CC2)nn1	.	.	.	.	i	.
Nc1nc(C(=O)N2CCOCC2)nn1S(=O)(=O)c1ccc(Cl)cc1	12%	6%	2%	-23%	i	-7%
CC(=O)c1ccc(Nc2cc(C)nc3ccc(C)cc23)cc1	21µM*	?	-29%	-45%	?	-13%
COc1ccccc1NCC(=O)N/N=C/c1c(O)ccc2ccccc12	15µM*	10µM*	2.5µM*	-48%	i	-1%
SMILES	HT1080NT lethal	HT1080 IDH1KD tx	ATXN2 expr inh	HepG2 tox	ATXN viability	TGFb inhibitor
CC1(Cc2ccccc2Cl)C(=O)Nc2cc(-c3ccccc3Cl)ccc21 (stereo not given)	?	?	-22%	18µM*	.	?
CCOC(=O)c1ccc(N2C(=O)c3n[nH]c(-c4cccs4)c3C2c2ccc(OCC)cc2)cc1 (stereo not given)	.	.	?	-64%	?	1.6µM*
COC(=O)c1ccc(OCC(O)CN2CCc3cc(OC)c(OC)cc3C2c2ccccc2)cc1 (stereo not given)	?	16µM*	-35%	-6%	i	?
CCOC(=O)C1CCCN(C(=O)c2cc3c(Cl)nc4ccccc4c3s2)C1 (stereo not given)	.	.	14µM*	-39%	?	-24%
COc1ccccc1C(=O)Oc1c(Sc2ccccc2)c(C)nn1-c1ccccc1	.	.	?	-94%	11µM*	?
CC(C)[C@H](NC(N)=O)C(=O)Nc1cccc([N+](=O)[O-])c1	29%	15%	11%	14%	i	0.63µM*
O=C(CCCN1C(=O)/C(=C/c2ccccc2)SC1=S)Nc1cccc(O)c1	-27%	-24%	.	-67%	?	14µM*
FC(F)(F)c1cccc(Cn2c3[n+](c4ccc(C(F)(F)F)cc42)CCCCC3)c1	-22%	-21%	-27%	8%	i	-3%
C[C@@H]1C(c2cccc(Cl)c2)=NN(c2ccc(Br)cc2)[C@H]1C(=O)N1CCOC1=O	?	?	-17%	-30%	.	10µM*
COc1ccccc1C(=O)Nc1nc2ccccc2s1	26µM*	21µM*	?	11µM*	i	-21%
O=C1C=CC(=O)N1c1ccc2c(c1)Cc1cc(F)ccc1-2	23%	-8%	0%	0%	?	-6%
CN(C)C(CNC(=O)c1cccc(S(=O)(=O)N2CCN(c3ccc(F)cc3)CC2)c1)c1ccccc1 (stereo not given)	?	15µM*	?	-23%	i	?
O=C(c1ccc2c(c1)N(Cc1ccc(Cl)cc1)C(=O)c1ccccc1S2=O)N1CCC(Cc2ccccc2)CC1 (stereo not given)	.	.	?	-41%	i	?
Cc1ccc(CN(C(=O)COc2ccc(C(C)C)cc2)C2CCS(=O)(=O)C2)o1 (stereo not given)	.	.	?	-38%	?	-19%
CCc1ccccc1N1CC(c2nc3ccccc3n2CCC2CCCCC2)CC1=O (stereo not given)	.	.	?	10µM*	28µM*	?
Cc1ccc2nc(-c3ccc(Cl)c(NC(=O)c4ccc5c(c4)OCCO5)c3)oc2c1	.	.	113%	-7%	i	-6%
CCOc1ccc(/C=C/c2nc(C#N)c(N3CCC(C)CC3)o2)cc1	.	.	.	-39%	.	?
Cc1cccc(CN2C(=O)[C@@H]3Cc4c([nH]c5ccccc45)C(C)(C)N3C2=O)c1	.	.	?	-21%	?	?
O=C1C(N2CCOCC2)=C(n2nnc3ccccc32)C(=O)c2ccccc21	12µM*	16µM*	22µM*	14µM*	20µM*	?
